# Measured values reported in PubChem BioAssay (Tox21).
# Values joined by “and” are separate entries in the source; they are usually repeats but may differ in a detail not shown here. Equal entries are not always repeated. Results filed as inconclusive are left out. Where a structure was tested more than once in an assay, its records may differ in their call. Active and inactive are the calls of the source. The call rests on the fitted dose curve; in most records, active means well fitted cell-killing curve with a large enough effect in the repeat runs; inconclusive means weak or mixed curves; inactive means flat fitted curve, though single readings scatter.
# Experiment: qHTS assay to identify small molecule antagonists of the estrogen receptor beta (ER-beta) signaling pathway - cell viability counter screen (AID 1259382); further: nearly all actives have a fitted effect of over 55% in size
# Conditions: ER-beta-UAS-bla HEK293T viability, CellTiter-Glo luminescence, 16 h; series mostly up to 92.4 µM; activity change, negative = cytotoxicity: at the top concentration
# Text: U.S. Tox21 Program National Center for Advancing Translational Sciences [NCATS] NIH Chemical Genomics Center [NCGC] U.S. Environmental Protection Agency [EPA] National Institutes of Environmental Health Sciences [NIEHS] National Toxicology Program [NTP] U.S. Food and Drug Administration [FDA] Tox21 Assay Overview: Estrogen receptor (ER), a nuclear hormone receptor, plays an important role in development, metabolic homeostasis and reproduction. Two subtypes of ER, ER-alpha and ER-beta, have similar expression patterns with some uniqueness in both types. Endocrine disrupting chemicals (EDCs) and their interactions with steroid hormone receptors like ER causes disruption of normal endocrine function. To identify the compounds that inhibit ER signaling, an ER-beta-UAS-bla GripTite cell line (Life Technologies, Madison, WI, USA) containing a beta-lactamase reporter gene under the control of an UAS response element was used to screen Tox21 10K compound library. The cytotoxicity of the Tox21 compound library against the ER-beta-bla cell line was tested in parallel by measuring the cell viability using CellTiter-Glo assay in the same wells.
# Tox21 Assay Protocol Summary: ER-beta-UAS-bla HEK293T cells were dispensed at 2,000 cells/4 uL of assay medium containing 2% charcoal stripped FBS per well into black wall/clear-bottom 1536-well plates using a Multidrop Combi (ThermoFisher Scientific, Waltham, MA) dispenser. After the assay plates were incubated at a 37C and 5% CO2 for 6 hr, 23 nL of compounds dissolved in DMSO, positive controls or DMSO only was transferred to the assay plate by a Pintool station (Kalypsys, San Diego, CA), followed by addition of 1 uL (1nM as final concentration) of 17-beta-estradiol (E2) in assay medium using a Flying Reagent Dispenser (FRD, Aurora Discovery, San Diego, CA). The plates were incubated at 37C and 5% CO2 for 16 hr. Then 1 uL of LiveBLAzer B/G FRET substrate was added using a Flying Reagent Dispenser, the plates were incubated at room temperature for 2 hours, and fluorescence intensity was measured by an Envision plate reader (PerkinElmer, Shelton, CT). For cell viability readout that measures cytotoxicity, 4 uL/well of CellTiter-Glo reagent was added into the assay plates using a FRD. After 30 min incubation at room temperature, the luminescence intensity in the plates was measured using a ViewLux (PerkinElmer) plate reader.
# On the % scale 0 is the no-effect control and ±100 the full control effect; potency means the concentration at half of the fitted maximal effect.
Compound,"activity change, negative = cytotoxicity",Potency
COc1cc(N)c(Cl)cc1C(=O)NC1CN2CCC1CC2 (stereo not given),7.13% [at 42.5 µM] (inactive),
ClC1=C(Cl)[C@]2(Cl)[C@H]3[C@H]([C@H]4C=C[C@H]3C4)[C@@]1(Cl)C2(Cl)Cl,4.46% (inactive),
CC(C)(c1ccc(O)c(-c2ccccc2)c1)c1ccc(O)c(-c2ccccc2)c1,,27.3 µM (active)
CC[C@H](C)[C@H]1O[C@]2(C=C[C@@H]1C)C[C@@H]1C[C@@H](C/C=C(\C)[C@@H](O[C@H]3C[C@H](OC)[C@@H](O[C@H]4C[C@H](OC)[C@@H](O)[C@H](C)O4)[C@H](C)O3)[C@@H](C)/C=C/C=C3\CO[C@@H]4[C@H](O)C(C)=C[C@@H](C(=O)O1)[C@]34O)O2,,25.6 µM (active)
CCC(C)c1cc(C(C)(C)C)cc(-n2nc3ccccc3n2)c1O (stereo not given),1.35% [at 42.5 µM] (inactive),
N#CNC#N,1.23% (inactive),
N#CCCSCCC#N,-0.523% (inactive),
Oc1ccc(C(c2ccc(O)cc2)(C(F)(F)F)C(F)(F)F)cc1,,60.8 µM (active) and inactive
Cc1cc(C)cc(OP(=O)(Oc2cc(C)cc(C)c2)Oc2cc(C)cc(C)c2)c1,2.2% (inactive),
S=C=Nc1cccc2ccccc12,,67.9 µM (active)
CC1(C)CC/C(=C/c2ccc(Cl)cc2)C1(O)Cn1cncn1 (stereo not given),2.14% (inactive),
[Hg+2].[I-].[I-],,6.86 µM (active)
Nc1ccc(Cc2ccc(N)c(Cl)c2)cc1Cl,,46.9 µM (active)
CC(O)C#N (stereo not given),8.36% (inactive),
N#CSCSC#N,,55.7 µM (active) and 48.1 µM (active)
CN(C)C1CSSSC1,-2.01% (inactive),
N#CCCO,9.95% (inactive),
ClCCN1CCOCC1,3.11% (inactive),
COc1ccc([N+](=O)[O-])cc1O,1.01% [at 42.5 µM] (inactive),
CC(Cc1ccc(C(C)(C)C)cc1)CN1C[C@@H](C)O[C@@H](C)C1 (stereo not given in full),2.89% (inactive),

Compound,"activity change, negative = cytotoxicity",Potency
CCOP(=S)(OCC)OC(Cl)C(Cl)(Cl)Cl (stereo not given),9.25% (inactive),
COc1cccc(C(=O)CCN[C@@H](C)[C@H](O)c2ccccc2)c1,-12.2% [at 42.5 µM] (inactive),
CN(C)c1ccc(N=Nc2ccccc2)cc1,-16.2% (inactive),
CN(CCCC(O)c1cccnc1)N=O (stereo not given),-1.79% (inactive),
Cc1ccc(CCl)cc1,7.03% (inactive),
C[C@@H]1O[C@@H](O[C@H]2C[C@@H](O)[C@]3(CO)[C@H]4[C@H](O)C[C@]5(C)[C@@H](C6=CC(=O)OC6)CC[C@]5(O)[C@@H]4CC[C@]3(O)C2)[C@H](O)[C@H](O)[C@H]1O,,46.1 nM (active) and 75 nM (active)
CC(=O)[O-].CC(=O)[O-].[Hg+2],,6.11 µM (active)
O=[N+]([O-])c1cc(C(F)(F)F)c(Cl)c([N+](=O)[O-])c1Cl,,30.6 µM (active)
O=C(Cl)c1ccc(Cl)cc1,-2.39% (inactive),
CCOP(=S)(OCC)SCS(=O)(=O)CC,-0.904% (inactive),
CCOC(=O)CC(=O)CCl,6.15% (inactive),
CC1(C)CN=C(NN=C(/C=C/c2ccc(C(F)(F)F)cc2)/C=C/c2ccc(C(F)(F)F)cc2)NC1,,19.3 µM (active)
Oc1ccc(I)cc1,1.01% (inactive),
COC(=O)N(C(=O)N1CO[C@@]2(C(=O)OC)Cc3cc(Cl)ccc3C2=N1)c1ccc(OC(F)(F)F)cc1,-8.47% (inactive),
O=C(O)C1C2CCC(O2)C1C(=O)O (stereo not given),,inactive
Cn1cc(C2=C(c3cn(C4CCN(Cc5ccccn5)CC4)c4ccccc34)C(=O)NC2=O)c2ccccc21,-0.0265% [at 42.5 µM] (inactive),
CC(=O)c1cc(C(C)(C)C)cc2c1CCC2(C)C,12.6% (inactive),
COc1ccc(N)cc1N,,22.4 µM (active)
Oc1ccc(C2(c3ccc(O)cc3)c3ccccc3-c3ccccc32)cc1,,61.1 µM (active)
O=c1c(C2CC(c3ccc(-c4ccc(Br)cc4)cc3)Cc3ccccc32)c(O)sc2ccccc12 (stereo not given),-14.4% [at 42.5 µM] (inactive),
